Screening results (PubChem BioAssay)
Compounds with a hit are over-represented: about 4.5% of the library has one in this group of screens.
NR3A LBD binder = modulates the human NR3A ligand-binding domain; NR3A LBD differential scanning fluorimetry, Tm shift; 0% = protein alone, 100% = glycine-bound protein; Tm shift relative to glycine control, % at 25 µM; 340,000 compounds, 2.5% hits; AID 1259313;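 active means melting temperature shift of at least 10% of the positive control shift, at one fixed dose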
TPT1 inh = blocks Candida albicans tRNA 2'-phosphotransferase. 300,000 compounds, 0.81% hits. recombinant caTPT1, FP RNA substrate dephosphorylation. AID 1962. inhibition, % at 5 µM;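 active means inhibition above the mean of all tested compounds plus 3 SD, set per screening campaign, cut at about 24% in these data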
dFosB act = enhances mouse delta FosB homodimer DNA binding | purified delta FosB, TAMRA-CDK5 oligo fluorescence polarization; percent of positive-control signal above neutral wells | activation, % at 25 µM | 340,000 compounds, 0.99% hits | AID 493131;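 active means mean activation above about 17%, with every replicate also reaching it, limit read from the data, passing the limit was not always enough; inconclusive means only one of the two conditions met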
Target sequence (P13346 whole entry, looked up): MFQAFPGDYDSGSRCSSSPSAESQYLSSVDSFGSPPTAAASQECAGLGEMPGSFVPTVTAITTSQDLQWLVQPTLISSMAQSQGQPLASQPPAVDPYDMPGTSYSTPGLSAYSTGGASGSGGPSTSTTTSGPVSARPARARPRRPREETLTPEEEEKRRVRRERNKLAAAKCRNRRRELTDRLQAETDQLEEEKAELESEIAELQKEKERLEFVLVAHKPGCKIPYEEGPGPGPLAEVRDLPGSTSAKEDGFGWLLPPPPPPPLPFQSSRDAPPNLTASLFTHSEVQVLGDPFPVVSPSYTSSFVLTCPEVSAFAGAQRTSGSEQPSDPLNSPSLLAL
Rpn11 inh = inhibitors of human proteasome Rpn11; O00487; inhibition, % at 20 µM; human 26S proteasome, Ub4-pepOG fluorescence polarization; 20S core pre-blocked with epoxomicin; AID 588493; 360,000 compounds, 0.59% hits;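 active means inhibition at 20 µM, scaled to each plate's controls, above about 33%, limit read from the data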
EBNA-1 inhibitor = blocks EBNA-1 binding to DNA | EBNA-1 DNA binding, fluorescence polarization | 300,000 compounds, 0.34% hits | inhibition, % at 14.8 µM; in the data active means inhibition above about 28%
ZTA DNA inh = blocks Epstein-Barr virus ZTA, an EBNA-1 counter-screen; P03206; ZTA-DNA binding, fluorescence polarization; inhibition, % at 11 µM; 320,000 compounds, 0.15% hits; AID 2234; in the data active means inhibition above about 33%
Target sequence (P03206 whole entry, looked up): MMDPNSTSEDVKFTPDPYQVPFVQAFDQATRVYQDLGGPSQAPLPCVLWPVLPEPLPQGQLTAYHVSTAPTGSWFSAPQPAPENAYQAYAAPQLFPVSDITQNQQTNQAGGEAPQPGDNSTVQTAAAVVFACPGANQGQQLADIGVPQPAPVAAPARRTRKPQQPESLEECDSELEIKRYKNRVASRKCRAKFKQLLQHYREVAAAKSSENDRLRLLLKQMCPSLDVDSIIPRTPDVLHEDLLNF
Each line names hits and unclear results; the compound was inactive in the other large screens.

CCn1c2ccccc2c2cc(/C=N/NC(=O)c3ccncc3)ccc21	none
CCc1[nH]nc(C(=O)N2CCCC(Nc3cccc(F)c3)C2)c1C (stereo unspecified)	none
O=C1CC(c2cc(Br)ccc2F)c2cc3c(cc2N1)CCC3 (stereo unspecified)	dFosB act 41
Cc1nnc(N2CCCC(C(=O)NCc3ccccc3F)C2)c2nn(-c3ccccc3)c(C)c12 (stereo unspecified)	none
CCN(Cc1ccccc1)S(=O)(=O)c1ccc(C(=O)N(CCCN(C)C)c2nc3cc4c(cc3s2)OCCO4)cc1	dFosB act 42
CNC(=O)c1ccc(NC(=O)Nc2ccccc2)cc1	NR3A LBD binder 25.5
FC(F)(F)c1cccc(NC(=S)NNC(=S)Nc2cccc(C(F)(F)F)c2)c1	none (no result: NR3A LBD binder, dFosB act, Rpn11 inh)
O=C(Nc1ccc(Br)cc1)c1cccc(N2C(=O)CCC2=O)c1	NR3A LBD binder 14.1
CCCCCCOc1ccc(/C(C)=N/NC2=NCCN2)cc1[N+](=O)[O-]	dFosB act 55
CCCCOc1ccc(-c2cnc3ccccc3n2)cc1	NR3A LBD binder 22
COc1ccc2[nH]cc(CCNC(=O)c3ccc([N+](=O)[O-])cc3)c2c1	NR3A LBD binder 12.1
Cc1c(Cl)cccc1S(=O)(=O)Nc1ccnn1C	none
CC1=NN(c2cccc(Cl)c2)C(=O)C1	NR3A LBD binder 11
CCOCCCNC(=O)C1(O)c2ccccc2NC(=O)N1c1ccc(Cl)cc1 (stereo unspecified)	NR3A LBD binder 12
COc1ccc(N=C2SC(CC(=O)Nc3cccc(Cl)c3)C(=O)N2Cc2ccco2)cc1 (stereo unspecified)	NR3A LBD binder 11.8
S=c1[nH]ccn1-c1cccc(Cl)c1	none
CCCC1=NN2C(=N)/C(=C\c3cc(C)n(-c4cc(C)cc(C)c4)c3C)C(=O)N=C2S1	NR3A LBD binder 12
O=C(CSc1ncn(-c2ccccc2)n1)Nc1nc(-c2ccccc2)cs1	none
O=C(COc1ccccc1)N1CCN(S(=O)(=O)c2cccc([N+](=O)[O-])c2)CC1	none
CN(C(=O)c1ccc(NC(=O)Cc2ccc(NC(=O)C3CCN(S(=O)(=O)c4cccc([N+](=O)[O-])c4)CC3)cc2)cc1)C1CCCC1	NR3A LBD binder 10.0 (no result: TPT1 inh, EBNA-1 inhibitor, ZTA DNA inh)
O=C(Nc1cccc(C(F)(F)F)c1)c1ccccc1NC(=O)C1CCCCC1	NR3A LBD binder 10
CCOc1ccc(-c2c(C(=O)N/N=C/c3ccc(OC)cc3)nnn2-c2nonc2N)cc1	none
O=C(N/N=C/c1ccc(Cl)c([N+](=O)[O-])c1)c1ccc2nc[nH]c2c1	NR3A LBD binder 13
Cc1ccc(S(=O)(=O)CCC(=O)Nc2ccccc2Br)cc1	none
N#C/C(=C\Nc1ccccc1O)c1nc2ccccc2o1	NR3A LBD binder 27
CCNC(=S)N/N=C/c1ccc(OCC(=O)Nc2ccc(OC)cc2)c(OC)c1	none
CC(=O)c1ccc(NC(=S)Nc2ccc(Br)c(Cl)c2)cc1	NR3A LBD binder 29
Cc1noc(C)c1C(=O)N1CCC(C(=O)c2ccccc2)CC1	none
CC(=O)c1c(C)oc2ccc(NS(=O)(=O)c3cccs3)cc12	NR3A LBD binder 17
O=c1c2c(ncn2C2CCCC2)n(Cc2ccccc2)c(=O)n1CCOc1ccc(Br)cc1	none
O=C(N[C@@H](Cc1c[nH]c2ccccc12)C(=O)O)c1ccc(Cl)cc1	none
O=C(Nc1ccc2nc([C@H]3C[C@H](O)[C@@H](CO)O3)[nH]c2c1)NC(c1ccccc1)c1ccccc1	none (no result: NR3A LBD binder, TPT1 inh, dFosB act, EBNA-1 inhibitor, ZTA DNA inh)
O=C(O)c1ccccc1NS(=O)(=O)c1ccc(N/N=C/c2ccc(O)c(O)c2)c([N+](=O)[O-])c1	NR3A LBD binder 16.5 (no result: TPT1 inh, EBNA-1 inhibitor, ZTA DNA inh)
Cc1ccc(C)c(S(=O)(=O)N(C)c2ccc(OC(=O)C3CCN(C(=O)Nc4ccccc4)CC3)cc2)c1	none (no result: TPT1 inh, EBNA-1 inhibitor, ZTA DNA inh)
Cc1ccc(NS(=O)(=O)c2ccc(C(=O)OCC(=O)Nc3cc(C)on3)cc2)cc1	none (no result: TPT1 inh, EBNA-1 inhibitor, ZTA DNA inh)
Cc1ccc(S(=O)(=O)N/N=C\c2cn(-c3ccccc3)nc2-c2ccccc2)cc1	NR3A LBD binder 29
C=CCN=c1scc(-c2ccccc2)n1/N=C/c1ccccn1	ZTA DNA inh 84
Cc1ccc(C(=O)C(C)OC(=O)CN2C(=O)NC3(CCCC3)C2=O)cc1C (stereo unspecified)	none
O=C(Nc1ccc(F)cc1)c1cccc(N2C(=O)C3C4C=CC(C4)C3C2=O)c1 (stereo unspecified)	NR3A LBD binder 17.6
Cc1ccn2c(NC3CCCC3)c(-c3ccccn3)nc2c1	none
O=C(Nc1ccc2nc(-c3cccs3)c(-c3cccs3)nc2c1)NC1CC1	Rpn11 inh 37
N/C(=N\S(=O)(=O)c1cc(C(F)(F)F)cc(C(F)(F)F)c1)c1ccc(Cl)cc1	NR3A LBD binder 18.6
CC(=O)Nc1ccc(NC(=O)/C=C/c2cccc(C(F)(F)F)c2)cc1	NR3A LBD binder 18.1
CCCc1cc(-c2n[nH]c(C)c2-c2ccc(C(=O)OCC)o2)c(O)cc1O	NR3A LBD binder 35
O=C(Nc1cccc(S(=O)(=O)NC2=NCCC2)c1)c1ccc(C(F)(F)F)cc1	none (no result: TPT1 inh, EBNA-1 inhibitor, ZTA DNA inh)
CCCOc1ccc(/C=C2/C(=O)ON=C2C)cc1Cl	none
CC(=O)NCCNc1nc2c(-c3cccc(C)c3)nnn2c2ccccc12	none
O=C(NCCc1c[nH]c2ccccc12)c1ccc(-n2cnnn2)cc1	NR3A LBD binder 13.1
O=C(Nc1ccc(Oc2ccc(NC(=O)Nc3ccccc3Cl)cc2)cc1)Nc1ccccc1Cl	NR3A LBD binder 22
CCNC(=S)Nc1ccc2ncoc2c1	none
COc1ccccc1CC(=O)N1CCC(n2nccc2NC(=O)C2CCOC2)CC1 (stereo unspecified)	NR3A LBD binder 10
CS(=O)(=O)c1ccc2nc(NC(=O)c3cc([N+](=O)[O-])cc([N+](=O)[O-])c3)sc2c1	none
COc1ccc(C=NNc2ccc([N+](=O)[O-])cc2S(=O)(=O)Nc2ccccc2C(=O)O)cc1OC	NR3A LBD binder 31.2 (no result: TPT1 inh, EBNA-1 inhibitor, ZTA DNA inh)
COc1cc(C(=O)N/N=C/c2cc([N+](=O)[O-])cs2)cc(OC)c1OC	none
CN(CCc1ccccc1)C(=O)c1ccc(NC(=O)Cc2cccc(NC(=O)C3CCN(S(=O)(=O)c4cccc([N+](=O)[O-])c4)CC3)c2)cc1	NR3A LBD binder 10.0 (no result: TPT1 inh, EBNA-1 inhibitor, ZTA DNA inh)
COC(=O)c1ccc(Nc2ccc3nonc3c2[N+](=O)[O-])cc1	none
COc1cc(Br)cc(/C=N/NC(=O)Cc2ccccc2)c1O	none
COc1ccc(/C=C2\C(=O)ON=C2c2ccccc2)cc1	NR3A LBD binder 19
CC(C)c1ccc(Nc2n[nH]c(=S)s2)cc1	none (no result: NR3A LBD binder, TPT1 inh, dFosB act, EBNA-1 inhibitor, ZTA DNA inh)
COc1c2ccoc2nc2c(OC)c(OCC(OC(C)=O)C(C)(C)O)ccc12 (stereo unspecified)	none
